Experimental data as given in PubChem BioAssay (NCATS).
Records with an inconclusive call do not appear. The source made the active and inactive calls. Unless noted, the call rests on the fitted dose curve; in most records, active means well fitted cell-killing curve with a large enough effect; inconclusive means small, poorly fitted or top-dose-only effect, or effect the other way; inactive means no such curve, though single readings can be large or run the other way.

Legend:
[1] = Quantitative High-Throughput drug screen in 47 multiple myeloma cell lines against the NCATS MIPE library collection: KMS28PE_JCRB cell viability assay (AID 1918983); further: nearly all actives have a fitted effect of over 35% in size; further: potency means the concentration at half of the fitted maximal effect
Outline: (§1)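 ATP-based CellTiter-Glo luminescence after 48 h drug exposure (37 °C, 5% CO2) of 500 myeloma cells per well. DMSO-only wells set 100% viability, media-only wells 0%; MIPE 4.0 library added by pin tool.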

[2] = Quantitative High-Throughput drug screen in 47 multiple myeloma cell lines against the NCATS MIPE library collection: L363_DSMZ cell viability assay (AID 1918984); further: nearly all actives have a fitted effect of over 40% in size; further: potency means the concentration at half of the fitted maximal effect
Outline: as §1

[3] = Quantitative High-Throughput drug screen in 47 multiple myeloma cell lines against the NCATS MIPE library collection: OCIMY7_PLB cell viability assay (AID 1918987); further: potency means the concentration at half of the fitted maximal effect; nearly all actives have a fitted effect of over 65% in size
Outline: as §1

[4] = Quantitative High-Throughput drug screen in 47 multiple myeloma cell lines against the NCATS MIPE library collection: OCIMY5_PLB cell viability assay (AID 1918988); further: potency means the concentration at half of the fitted maximal effect; nearly all actives have a fitted effect of over 65% in size
Outline: as §1

[5] = Quantitative High-Throughput drug screen in 47 multiple myeloma cell lines against the NCATS MIPE library collection: OPM1_PLB cell viability assay (AID 1918989); further: nearly all actives have a fitted effect of over 40% in size; further: potency means the concentration at half of the fitted maximal effect
Outline: as §1

[6] = Quantitative High-Throughput drug screen in 47 multiple myeloma cell lines against the NCATS MIPE library collection: SKMM1_PLB cell viability assay (AID 1919863); conditions: SKMM1 myeloma viability, CellTiter-Glo ATP, 48 h; viability: stronger effect = lower value; further: nearly all actives have a fitted effect of over 35% in size; further: potency means the concentration at half of the fitted maximal effect
Outline: as §1

[7] = Quantitative High-Throughput drug screen in 47 multiple myeloma cell lines against the NCATS MIPE library collection: U266_ATCC cell viability assay (AID 1919864); further: potency means the concentration at half of the fitted maximal effect; nearly all actives have a fitted effect of over 35% in size
Outline: as §1

[8] = Quantitative High-Throughput drug screen in 47 multiple myeloma cell lines against the NCATS MIPE library collection: XG6_PLB cell viability assay (AID 1919865); further: potency means the concentration at half of the fitted maximal effect; nearly all actives have a fitted effect of over 40% in size
Outline: as §1

[9] = Quantitative High-Throughput drug screen in 47 multiple myeloma cell lines against the NCATS MIPE library collection: XG1_PLB cell viability assay (AID 1919866); further: potency means the concentration at half of the fitted maximal effect; nearly all actives have a fitted effect of over 35% in size
Outline: as §1

[10] = Quantitative High-Throughput drug screen in 47 multiple myeloma cell lines against the NCATS MIPE library collection: VP6_DJ cell viability assay (AID 1919867); further: potency means the concentration at half of the fitted maximal effect; nearly all actives have a fitted effect of over 40% in size
Outline: as §1

[11] = Quantitative High-Throughput drug screen in 47 multiple myeloma cell lines against the NCATS MIPE library collection: UTMC2_PLB cell viability assay (AID 1919868); conditions: CellTiter-Glo ATP luminescence, 48 h; viability (% of DMSO control): at 45.8 µM (top of the series) unless noted; further: potency means the concentration at half of the fitted maximal effect; nearly all actives have a fitted effect of over 55% in size
Outline: as §1

[12] = Quantitative High-Throughput drug screen in 47 multiple myeloma cell lines against the NCATS MIPE library collection: PE2_PLB cell viability assay (AID 1919869); further: nearly all actives have a fitted effect of over 35% in size; further: potency means the concentration at half of the fitted maximal effect
Outline: as §1

[13] = Quantitative High-Throughput drug screen in 47 multiple myeloma cell lines against the NCATS MIPE library collection: PCM6_Riken cell viability assay (AID 1919870); further: nearly all actives have a fitted effect of over 30% in size; further: potency means the concentration at half of the fitted maximal effect
Outline: as §1

[14] = Quantitative High-Throughput drug screen in 47 multiple myeloma cell lines against the NCATS MIPE library collection: OPM2_DSMZ cell viability assay (AID 1919872); further: potency means the concentration at half of the fitted maximal effect; nearly all actives have a fitted effect of over 30% in size
Outline: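 Viability readout: CellTiter-Glo luminescence following 5 min room-temperature incubation with reagent. Prior exposure: 48 h, 37C, humidified 5% CO2, 500 cells per well.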

[15] = Quantitative High-Throughput drug screen in 47 multiple myeloma cell lines against the NCATS MIPE library collection: KMS11_JCRBsus cell viability assay (AID 1919873); further: nearly all actives have a fitted effect of over 50% in size; further: potency means the concentration at half of the fitted maximal effect
Outline: as §1

[16] = qHTS drug screen for cell cycle checkpoint inhibitors in PARPi-resistant BRCA-mutant ovarian cancer cell lines. (AID 1963452; calls by dose curve; further: potency means the concentration at half of the fitted maximal effect); conditions: PEO1/OlaR viability, CellTiter-Glo luminescence, 96 h; for Z-AUC: stronger effect = lower value
Outline: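 PEO1, PEO4 and PEO1/OlaR ovarian cancer cells, 600 per well, exposed 96 h at 37C to a dilution series. Viability read by CellTiter-Glo luminescence, normalized to DMSO and empty wells; activity summarized as Z-AUC.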

[17] = Quantitative High-Throughput drug screen in 47 multiple myeloma cell lines against the NCATS MIPE library collection: RPMI8226_ATCC cell viability assay (AID 1919871); further: potency means the concentration at half of the fitted maximal effect; nearly all actives have a fitted effect of over 30% in size
Outline: as §1

[18] = Quantitative High-Throughput drug screen in 47 multiple myeloma cell lines against the NCATS MIPE library collection: KMS28BM_JCRB cell viability assay (AID 1919874); further: nearly all actives have a fitted effect of over 35% in size; further: potency means the concentration at half of the fitted maximal effect
Outline: as §1

[19] = Quantitative High-Throughput drug screen in 47 multiple myeloma cell lines against the NCATS MIPE library collection: KMS34_JCRB cell viability assay (AID 1918985); further: nearly all actives have a fitted effect of over 40% in size
Outline: as §1

[20] = qHTS for identification of novel therapeutic agents for treatment of microphthalmiaassociated transcription factor (MiT) renal cell carcinoma (RCC) (AID 1963991); conditions: CellTiter-Glo, 48 h, stronger effect = lower value
Outline: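 Three TFE3-fusion RCC lines (UOK109, UOK124, UOK145), 500 cells/well in complete medium, were treated with MIPE 4.0 compounds for 48 hours at 37 C. Viability was by CellTiter-Glo luminescence, normalized to DMSO (100%) and empty wells (0%); curves fitted over 11 concentrations.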

[21] = measured here: PEO1 parental Z-AUC

O=C(NC1CCNCC1)c1[nH]ncc1NC(=O)c1c(Cl)cccc1Cl
-1.49: Z-AUC [16, 21]
-1.05: Z-AUC ([16]; measured here: PEO4 Z-AUC)
active: Potency [1] 0.235 µM | Potency [2] 0.469 µM | Potency [3] 3.72 µM | Potency [4] 0.0743 µM | Potency [5] 1.87 µM | Potency [6] 0.526 µM | Potency [7] 0.187 µM | Potency [8] 0.469 µM | Potency [9] 0.833 µM | Potency [10] 0.59 µM | Potency [11] 0.662 µM | Potency [12] 0.833 µM | Potency [13] 0.166 µM | Potency [14] 0.526 µM | Potency [15] 0.332 µM | Potency [16] 0.977 µM

Cc1cc(Nc2ncnc3ccc(-c4ccc(CNCCS(C)(=O)=O)o4)cc23)ccc1Oc1ccn2ncnc2c1
active: Potency [1] 23.5 µM | Potency [2] 0.372 µM | Potency [3] 9.35 µM | Potency [4] 16.6 µM | Potency [5] 5.9 µM | Potency [6] 26.4 µM | Potency [7] 18.7 µM | Potency [8] 1.66 µM | Potency [10] 1.48 µM | Potency [11] 6.62 µM | Potency [12] 3.32 µM | Potency [13] 16.6 µM | Potency [17] 26.4 µM | Potency [14] 20.9 µM | Potency [15] 5.9 µM
inactive: Z-AUC [16] 0.841
0.912: Z-AUC [16, 21]
0.782: Z-AUC ([16]; measured here: PEO4 Z-AUC)

O=c1[nH]nc(Sc2ncc([N+](=O)[O-])s2)n1-c1ccc2c(c1)OCCO2
-0.291: Z-AUC ([16]; measured here: PEO4 Z-AUC)
0.187: Z-AUC [16, 21]
inactive: Z-AUC [16] 0.0772
active: Potency [1] 3.32 µM | Potency [2] 3.72 µM | Potency [3] 0.935 µM | Potency [4] 2.96 µM | Potency [5] 2.09 µM | Potency [6] 4.18 µM | Potency [7] 2.64 µM | Potency [8] 2.09 µM | Potency [9] 2.09 µM | Potency [10] 2.35 µM | Potency [11] 2.35 µM | Potency [12] 0.743 µM | Potency [13] 1.48 µM | Potency [17] 3.72 µM | Potency [14] 8.33 µM | Potency [15] 2.96 µM

CNC(=O)c1cc(Oc2ccc(NC(=O)Nc3cc(C(C)(C)C)nn3-c3ccc4ncccc4c3)c(F)c2)ccn1
1.19: Z-AUC ([16]; measured here: PEO4 Z-AUC)
inactive: Z-AUC [16] 0.924
1.09: Z-AUC [16, 21]
active: Potency [1] 9.35 µM | Potency [2] 18.7 µM | Potency [3] 6.62 µM | Potency [4] 6.62 µM | Potency [5] 5.26 µM | Potency [6] 14.8 µM | Potency [7] 13.2 µM | Potency [8] 7.43 µM | Potency [10] 4.69 µM | Potency [11] 4.18 µM | Potency [12] 5.26 µM | Potency [13] 2.64 µM | Potency [17] 16.6 µM | Potency [14] 18.7 µM

C[C@@H](Oc1cc(-c2cnn(C3CCNCC3)c2)cnc1N)c1c(Cl)ccc(F)c1Cl
active: Potency [1] 11.8 µM | Potency [2] 4.69 µM | Potency [3] 3.32 µM | Potency [4] 5.26 µM | Potency [5] 5.9 µM | Potency [6] 7.43 µM | Potency [7] 14.8 µM | Potency [8] 2.35 µM | Potency [9] 4.69 µM | Potency [10] 4.18 µM | Potency [11] 2.35 µM | Potency [12] 6.62 µM | Potency [13] 14.8 µM | Potency [17] 13.2 µM | Potency [14] 18.7 µM | Potency [15] 2.64 µM | Potency [18] 8.33 µM
-0.116: Z-AUC ([16]; measured here: PEO4 Z-AUC)
inactive: Z-AUC [16] 0.111
-0.187: Z-AUC [16, 21]

CCCCOc1c(C(=O)c2c(F)cc(C)cc2F)cnc2n[nH]cc12
-0.136: Z-AUC ([16]; measured here: PEO4 Z-AUC)
active: Potency [1] 5.9 µM | Potency [2] 3.32 µM | Potency [3] 4.18 µM | Potency [4] 4.18 µM | Potency [5] 11.8 µM | Potency [6] 5.26 µM | Potency [7] 13.2 µM | Potency [8] 2.35 µM | Potency [9] 2.96 µM | Potency [10] 3.32 µM | Potency [11] 3.32 µM | Potency [13] 2.64 µM | Potency [15] 2.64 µM | Potency [18] 2.96 µM
inactive: Z-AUC [16] 0.41
0.585: Z-AUC [16, 21]

CC(C)(O)CCc1ccc(OCc2cc(-c3cccc(OC(F)F)c3)c3ncccc3c2)cc1
active: Potency [8] 20.9 µM
0.328: z-score ([20]; TFE3-RCC viability, measured here: UOK124 Z-AUC)
0.116: Z-AUC [16, 21]
inactive: Potency [1] | Potency [2] | Potency [19] | Potency [5] | viability [6] 123% | Potency [12] | Potency [13] | Potency [15] | Potency [18] | Z-AUC [16] -0.38
0.0594: z-score ([20]; TFE3-RCC viability, measured here: UOK145 Z-AUC)
0.147: Z-AUC ([16]; measured here: PEO4 Z-AUC)
0.14: z-score ([20]; TFE3-RCC UOK109 viability, measured here: UOK109 Z-AUC)

CN(C)Cc1c(C(=O)NCCOc2ccc(C(=O)NO)cc2)oc2ccccc12
inactive: Z-AUC [16] -0.744
-1.26: Z-AUC ([16]; measured here: PEO4 Z-AUC)
active: Potency [1] 0.743 µM | Potency [2] 0.332 µM | Potency [3] 0.59 µM | Potency [4] 0.469 µM | Potency [5] 0.469 µM | Potency [6] 1.05 µM | Potency [7] 1.18 µM | Potency [8] 2.96 µM | Potency [9] 1.05 µM | Potency [10] 0.148 µM | Potency [11] 0.418 µM | Potency [12] 2.35 µM | Potency [13] 0.935 µM | Potency [17] 1.48 µM | Potency [14] 1.05 µM | Potency [15] 0.662 µM
-1.25: Z-AUC [16, 21]

Nc1ccccc1NC(=O)c1ccc(CNC(=O)OCc2cccnc2)cc1
inactive: Z-AUC [16] -0.769
-1.32: Z-AUC [16, 21]
active: Potency [1] 2.35 µM | Potency [2] 0.418 µM | Potency [3] 1.66 µM | Potency [4] 1.32 µM | Potency [5] 0.743 µM | Potency [6] 1.32 µM | Potency [7] 5.9 µM | Potency [8] 2.35 µM | Potency [9] 1.66 µM | Potency [10] 0.743 µM | Potency [11] 1.32 µM | Potency [13] 1.66 µM | Potency [17] 3.32 µM | Potency [14] 2.09 µM | Potency [15] 1.87 µM | Potency [18] 1.05 µM
-1.54: Z-AUC ([16]; measured here: PEO4 Z-AUC)
